# An excerpt weighted towards active compounds, which were near 1% of everything screened.
# Cdc25B inh = inhibitors of Cdc25B phosphatase catalytic domain, primary screen, biochemical, OMFP fluorescence; M-phase inducer phosphatase 2 (Homo sapiens), P30305; hit rate 0.1% among 65,000; recombinant Cdc25B, OMFP fluorescence Ex485/Em525; inhibition, %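 (compounds tested at 10 µM final in the well)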; in the data active = inhibition above about 50%
# Hsp90 inh = tumor Hsp90 inhibitors, primary screen, cell lysate, fluorescence polarization, NCI-N417 lysate | Heat shock protein HSP 90-alpha (Homo sapiens), P07900 | Cy3B-geldanamycin FP displacement | inhibition, % at 30 µM | hit rate 0.35% among 64,000;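 active = inhibition above 50%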;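 also: 0% = tracer plus lysate wells and 100% = tracer alone without lysate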
# SK-BR-3 tox 24h = SK-BR-3 proliferation inhibitors, primary screen, cell-based, human, 24 h; SK-BR-3 viability, CellTiter-Glo ATP luminescence; hits give low values; viability, % at 10 µM; hit rate 0.47% among 41,000; AID 847, 2007;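 active = viability at or below the median of all test compounds minus 3 SD, in both replicates if run twice, cut at about 45% in these data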;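 also: 100% = median untreated cell wells and 0% = median positive control drug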
# ROCK2 inh = inhibitors of human ROCK2 kinase, primary screen, biochemical, high-throughput, luminescence; Rho-associated protein kinase 2 (Homo sapiens), O75116; purified ROCK2, Kinase-Glo ATP depletion luminescence; AID 604, 2007; hit rate 0.35% among 60,000; inhibition, % at 6 µM;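 active = inhibition above the screen-wide mean inhibition plus 3 SD, cut at about 18% in these data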;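 also: plate controls were DMSO wells for no effect and Y-27632 control wells after no-enzyme background subtraction for full effect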
# PKA kinase inh = inhibitors of human PKA kinase activity, primary screen, biochemical, ATP-depletion luminescence, Kemptide substrate. inhibition, % at 6 µM. cAMP-dependent protein kinase catalytic subunit alpha (Homo sapiens), P17612. PKA Kemptide phosphorylation, Kinase-Glo ATP luminescence. hit rate 0.1% among 65,000;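 active = inhibition above the screen-wide mean inhibition plus 3 SD, cut at about 21% in these data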
# MKP-1 inh = MKP-1 phosphatase inhibitors, primary screen, biochemical, in vitro; Dual specificity protein phosphatase 1 (Homo sapiens), P28562; recombinant MKP-1, OMFP hydrolysis fluorescence; inhibition, %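 (compounds tested at a single concentration somewhere between 10 and 100 µM)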; hit rate 0.15% among 65,000; AID 374, 2006;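 active = inhibition above about 50%, limit read from the data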;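 also: 0% = DMSO max control wells and 100% = wells with enzyme stopped by NaOH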
# Target sequence (P28562 whole entry, looked up): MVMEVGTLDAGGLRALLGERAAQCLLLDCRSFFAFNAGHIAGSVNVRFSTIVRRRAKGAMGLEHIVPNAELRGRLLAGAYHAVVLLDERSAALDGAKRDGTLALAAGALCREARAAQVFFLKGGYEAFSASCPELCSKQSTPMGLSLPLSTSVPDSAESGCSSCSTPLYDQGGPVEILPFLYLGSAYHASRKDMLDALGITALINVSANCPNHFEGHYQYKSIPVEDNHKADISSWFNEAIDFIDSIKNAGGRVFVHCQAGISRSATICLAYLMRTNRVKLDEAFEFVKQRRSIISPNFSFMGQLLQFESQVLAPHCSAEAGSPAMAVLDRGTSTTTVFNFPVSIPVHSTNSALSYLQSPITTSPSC
# Redox 05 DTT = redox cycling H2O2 generation, 0.5 mM DTT, dose response, artefact control, biochemical, Cdc25B catalytic domain; EC50, µM; shares compounds with Cdc25B inh; hit rate 50% among 30; cell-free redox cycling H2O2 generation; in the data active = EC50 below about 30 µM
# Redox H2O2 1DTT = redox cycling H2O2 generation, 1 mM DTT, dose response, artefact control, biochemical, 1.0 mM DTT, Cdc25B catalytic domain | shares compounds with Cdc25B inh | cell-free redox cycling H2O2 generation | EC50, µM | 30 tested, under 10 active; in the data active = EC50 below about 50 µM
# Redox H2O2 = redox cycling hydrogen peroxide production, dose response, artefact control, biochemical, probe assessment; shares compounds with MKP-1 inh; Redox cycling H2O2 generation, DTT, phenol red/HRP; EC50, µM; 60 tested, under 10 active; AID 672, 2007; call rule not given here
# Numbers without * were called inactive; / = no result given.
SMILES,Cdc25B inh,Hsp90 inh,SK-BR-3 tox 24h,ROCK2 inh,PKA kinase inh,MKP-1 inh,Redox H2O2,others
CCOC(=O)C1=C(N)OC2=C(C(=O)CC(C)(C)C2)C12C(=O)Nc1ccccc12 (configuration not stated),1.0,-3.0,/,6.9,9.4,13.9,/,
COCCCn1c(N)c(C(=O)NCCC(C)C)c2nc3ccccc3nc21,5.1,-10.5,134.9,2.7,-2.1,54.9*,>50,
CCn1nc(-c2cccs2)nc2c(=O)n(C)c(=O)nc1-2,100.6*,98.5*,27.3*,69.0*,2.1,103.6*,13.7*,Redox 05 DTT=0.646*;Redox H2O2 1DTT=1.05*
Cc1nc2cc(-c3cccc(F)c3)nn2c(C)c1CCC(=O)N1CCC2(CC1)OCCO2,-5.7,-5.2,/,-5.8,-7.3,60.2*,>50,
COc1ccc2[nH]cc(CCN3CCCC3)c2c1,/,-10.3,/,/,/,/,/,
CCCCOCCCn1c(N)c(C(=O)OCCOC)c2nc3ccccc3nc21,30.2,-1.8,67.6,6.3,1.0,-14.0,/,
COc1cc(C2NCc3ccccc3-n3cccc32)ccc1O (configuration not stated),-22.4,-3.1,/,3.5,10.7,-10.6,/,
